Records with an inconclusive call do not appear. Active and inactive are the calls of the source. The call rests on the fitted dose curve; in most records, active means well fitted inhibition curve with a large enough effect; inconclusive means small, poorly fitted or top-dose-only effect, or effect the other way; inactive means flat fitted curve, though single readings scatter.
Assay: Secondary Assay for General miRNAs Modulators and/or Inhibitors/Activators of miR-21: miR-30 Firefly Luciferase Assay
Conditions: HeLa miR-30 FLuc reporter, luminescence, 48 h; series mostly up to 38.3 µM
Description: MLSCN Grant: 1 R21 NS059478-01 Assay Provider: Qihong Huang, The Wistar Institute NCGC Assay Overview: MicroRNAs (miRNAs) are endogenously encoded small (~20-25 nucleotides), nonprotein-coding RNAs that are involved in post-transcriptional repression of target messenger RNAs (mRNAs) (Le and Hannon, 2004). Estimated to be involved in the regulation of 30% of all protein-coding mRNAs (Filipowicz et al., 2008), miRNAs play a significant role in many biological processes including cellular differentiation and tissue development (Ghildiyal and Zamore, 2009). […] Compounds active in the miR-21 FLuc assay were clustered using Leadscope and active chemical series were prioritized based on chemical properties, potential for medicinal chemistry optimization, and SAR. Within each chemical series, representative compounds were re-acquired to test for activity in a secondary assay based on the quality of their CRC, efficacy, and potency. The secondary assay to determine if compounds active in the miR-21 FLuc assay were potentially specific for miR-21 and were not general modulators of the miRNA pathway was another cell-based FLuc reporter gene assay, this time targeting miR-30. Compounds found active in both the miR-21 FLuc and miR-30 FLuc assays are not considered miR-21 specific compounds, and may be general miRNA modulators.
NCGC Assay Protocol Summary: Reagents: HeLa cells stably expressing firefly luciferase (FLuc) under the control of a CMV promoter (upstream) and a miR-30 binding sequence directly downstream of the gene. These cells also stably express miR-30. Control compounds used were compound C3 (provided by collaborator), N6-phenyladenosine (MP Biomedicals, 0215379625), and DMSO. Assay Summary: 6uL of HeLa miR-30-FLuc cells in assay buffer (DMEM, Invitrogen #21063-029; 10% FBS, HyClone #SH30071.03) were dispensed at 1000cells/well (1.7 x 10^5 cells/mL) into Greiner solid-white TC-treated 1536-well plates using a Multidrop Combi (Thermo Fisher Scientific). Plates were incubated for one hour at 37 degree Celsius, 95% humidity, 5% CO2. These assay plates were then treated with 23nL of compound or DMSO using a Kalypsys pin tool, which allows for delivery of a 24-point titration of each compound to the assay plate, with a final compound concentration ranging from approximately 40uM to 5pM. Assay plates were then incubated for 48 hours. After incubation, plates were allowed to come to RT for one hour prior to delivery of 3uL of 3X luciferase detection reagent. After a 15 minute incubation to allow for cell lysis, luciferase activity was measured using a ViewLux CCD imager (PerkinElmer), with an average exposure time of 2-12 seconds. Keywords: NIH Roadmap, MLPCN, MLSMR, qHTS, miR-21, miR-30, microRNA, firefly luciferase, FLuc.
In the case of `COc1ccc(-c2nnc(SCC(=O)Nc3cccc(F)c3)s2)cc1`, the Potency is reported as 8.95 µM (active).

Source: PubChem BioAssay AID2507 (National Center for Advancing Translational Sciences (NCATS), 2010)
